This passage reports binding signal results from patent US20210230599, “STEM-LOOP COMPOSITIONS AND METHODS FOR INHIBITING INTERLEUKIN-8” (VITRISA THERAPEUTICS, INC., published 2021).

Some results are limits rather than exact numbers.

The target of this test is Interleukin-8 (IL8, CXCL8), C-terminal His-tagged (Homo sapiens, UniProt P10145 SEQ:1-72). Description: competition; competition TR-FRET; G18C. The settings on record: tags: C-terminal 6xHis (Sino Biological); ssRNA; 2'-F G, 2'-OMe A/C/U, 5' C6NH2, 3' idT. As to the method:
To better understand the sequence requirements and to confirm the stem structures of members of the Aptamer 3 family as determined from sequence covariation analysis from both the primary and secondary (degenerate) selections, a series of variants which included mutations and deletions to the predicted stems were synthesized and screened (Table 24). Activity of each of these variants were tested using a time resolved competition TR-FRET assay in which the labeled parent Aptamer 3 was competed with increasing concentrations of unlabeled variants for binding to IL8 (FIG. 14). Briefly, 2-fold dilutions of thermally equilibrated aptamers were made in TR-FRET Buffer (50 mM MOPS, pH 7.4, 125 mM NaCl, 5 mM KCl, 50 μM CHAPS, 0.1 mg/mL BSA, 1 mM CaCl₂, and 1 mM MgCl₂). 5 μL of aptamer or control solution was added to 5 μl mix of 10 nM C-terminal His-tagged-IL8, 60 nM ALEXA FLUOR® 647-labeled Aptamer, and 5 nM anti-His-Eu (Perkin Elmer) in a black wall low volume 384 well plate (Greiner). For control, 5 μl of 1000-fold excess of unlabeled parent aptamer or 5 μl TR-FRET buffer alone was added to the mix of ALEXA FLUOR® 647-labeled aptamer, His-IL8, and anti-His-Eu. The plate was covered with a plate seal and subsequently incubated in the dark for 1 hour at room temperature. The plate was read on a Biotek CYTATION™ 5 plate reader. […]
On the technique in general: In TR-FRET formats the signal depends on donor and acceptor labels being close together.
UGAUGACGGUAGAUUACCGGUAGAGUGACCGCAUCU: the binding signal was above 10 fold worse than Aptamer 3.
